For 31 compounds, composite z-score results are on record in PubChem BioAssay.

Left-right determination factor 2 (Homo sapiens), sequence (O00292 whole entry, looked up): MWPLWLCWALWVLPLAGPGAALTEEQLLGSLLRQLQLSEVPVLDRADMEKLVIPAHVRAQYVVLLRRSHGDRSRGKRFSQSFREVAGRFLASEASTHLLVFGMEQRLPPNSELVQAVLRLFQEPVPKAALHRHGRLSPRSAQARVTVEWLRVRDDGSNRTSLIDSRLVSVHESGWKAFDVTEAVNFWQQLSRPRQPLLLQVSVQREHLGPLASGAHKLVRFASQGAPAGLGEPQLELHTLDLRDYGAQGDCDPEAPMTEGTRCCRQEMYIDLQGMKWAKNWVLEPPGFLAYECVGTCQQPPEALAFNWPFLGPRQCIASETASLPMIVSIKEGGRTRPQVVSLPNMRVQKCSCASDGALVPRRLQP

This experiment addresses Left-right determination factor 2 (Homo sapiens) (UniProt O00292). The experiment is described as follows: LEFTY2 binders on small-molecule microarrays, primary screen, biochemical, small-molecule microarray, 635 nm fluorescence scan (AID 1110). Conditions: LEFTY2 binding, higher = more signal.
With `Oc1ccc2cc[n+](Cc3cccc(OC(F)(F)F)c3)cc2c1`, the composite z-score came out at 0.939.

`CC1CC/C=C\[C@H]2OC34C=CCN(CCN5CCOCC5)C(=O)[C@H]3N(CCCCCO)C(=O)[C@@H]4C2C(=O)O1` (stereo partly specified) came in with a composite z-score of 0.0111.

The compound `C=C(C(=O)CC[C@@H](OC(=O)c1cccnc1)c1ccc(CO)o1)C(C)C` displayed a composite z-score of 0.46.

Take `C=CCC(OC(C)=O)[C@@H]1[C@@H](N(Cc2cc3ccccc3o2)C(=O)c2cccc3ccccc23)c2cc(OCCCO)ccc2N1C(=O)Cc1ccc(OC)cc1` (stereo partly specified): the composite z-score amounted to 0.443.

On to `C=CCN1C(=O)[C@]2(COC(c3ccc(OCCCO)cc3)=N2)Cc2ccccc21`, for which the composite z-score was -0.352.

The compound `O=C(NCc1ccccc1)[C@@H]1c2ccccc2C(=O)N(C2CCCCC2)[C@H]1c1ccc(CO)cc1` registered a composite z-score of -0.379.

The compound `[N-]=[N+]=NCc1ccccc1C[C@@]1(C(=O)NCc2ccccc2)N=C(c2ccc(OCCCO)cc2)O[C@@H]1c1ccccc1CN=[N+]=[N-]` gave a composite z-score of -0.372.

In turn, `CCOC(=O)C=Cc1cccc(OC)c1O` displayed a composite z-score of -1.23.

As for `CN(C)CCCC[C@@H]1NC(=O)[C@H]2C[C@@H](C(=O)NCCCCCNC(=O)CS)[C@@H](c3ccc(O)cc3)N2C1=O`, the composite z-score is -1.34.

On to `COC(=O)[C@@]1(Cc2ccccc2)[C@H]2c3cc(C(=O)N(C)C)n(Cc4cc(F)c(F)c(F)c4)c3C[C@H]2CN1C(=O)c1ccccc1`, for which the composite z-score was -0.762.

Consider `C=C(C)[C@@H]1CC=C(C(O)C2C=CC3C(=O)N(Cc4ccccc4)C(=O)C3N2n2cnnc2)CC1` (stereo partly specified), for which the composite z-score was -0.485.

As to `O=C(NCCN1CCOCC1)[C@@H]1c2ccccc2C(=O)N(Cc2cc(F)cc(C(F)(F)F)c2)[C@H]1c1ccc(CO)cc1`, the composite z-score was -1.61.

As for `O=C1O[C@H](c2ccccc2)[C@H](c2ccccc2)N2[C@H]1[C@@H](C(=O)NC[C@H](O)c1ccccc1)[C@]1(C(=O)Nc3ccc(C#CC4(O)CCCCCC4)cc31)[C@H]2c1ccccc1OCCO`, the composite z-score is -0.0569.

Compound `C=C(/C(=C/C[C@@H](OC(=O)c1ccncc1)c1ccc(CO)o1)c1cc(C(=O)OC)ccc1OC)C(C)C` yielded a composite z-score of 0.512.

`COc1ccc([Si](C)(C)[C@@H]2[C@@H](CCO)O[C@]3(C(=O)N(Cc4ccccc4)c4ccc(N(C=O)c5ccccc5)cc43)[C@H]2C)cc1` had a composite z-score of 0.391.

The compound `CCCCCCC#C[Si](O[C@H](c1ccccc1)c1cn([C@H](C)c2ccccc2)nn1)(C(C)C)C(C)C` registered a composite z-score of 0.434.

In turn, `[N-]=[N+]=NCc1ccccc1[C@@H]1OC(c2ccc(OCCCO)cc2)=N[C@]1(Cc1ccccc1)C(=O)O` returned a composite z-score of -0.252.

In turn, `CCCC[C@@H]1C[C@H]1[C@@H](NC(=O)c1ccccc1)c1ccc(-c2ccccc2)cc1` came in with a composite z-score of 0.0692.

Compound `Cc1ccc(S[C@]2(C(=O)NCCN3CCOCC3)CC(=O)N(C3CCCCC3)[C@@H]2c2ccc(CO)cc2)cc1` showed a composite z-score of -0.55.

`CC(C)NC(=O)[C@@]1(c2ccc([N+](=O)[O-])cc2)CC(=O)N(C(C)C)[C@@H]1c1ccc(CO)cc1` gave a composite z-score of -1.86.

Regarding `C=CCN1Cc2ccccc2C[C@@]2(COC(c3ccc(OCCCO)cc3)=N2)C1=O`, the composite z-score was determined as 0.588.

Take `COCCn1c(C(=O)N2CCCC2)cc2c1C[C@H]1CN(C(=O)c3ccccc3)[C@@](Cc3ccc(OC)cc3)(C(=O)OC)[C@@H]21`: the composite z-score was -0.464.

`C=C[C@@H](C)[C@@H](OC(=O)Nc1ccc(OC)cc1)c1ccc(O)c2ccccc12` registered a composite z-score of 0.312.

In turn, `COCCOC(=O)N1C(=O)[C@@]2(c3ccccc31)[C@H](C(=O)N1CCCCCCC1)[C@H]1C(=O)O[C@H](c3ccccc3)[C@H](c3ccccc3)N1[C@@H]2c1ccccc1OCCO` displayed a composite z-score of 0.941.

As for `COCCn1c(C(=O)N(C)C)cc2c1C[C@H]1CN(C(=O)c3ccccc3)[C@@](Cc3ccc(F)cc3)(C(=O)OC)[C@@H]21`, the composite z-score was -0.0863.

`CC(C)N1C(=O)c2ccccc2[C@](C)(C(=O)NCCCN(C)C)[C@@H]1c1ccc(CO)cc1` gave a composite z-score of -0.553.

In the case of `O=C1C2C=CC(C(O)c3ccc(-c4ccccc4)s3)N(Nc3ccccc3F)C2C(=O)N1c1ccccc1` (stereo unspecified), the composite z-score was -0.0452.

`CN1C(=O)C2C(C1=O)C1C=C(c3ccc(CO)cc3)C2C(C2CC2)N1Cc1sc2ccccc2c1Cl` (stereo unspecified) displayed a composite z-score of 0.545.

`CO[C@H]1O[C@H](CO)[C@@H](OC(=O)Nc2ccc3c(c2)OCO3)[C@H](OC(=O)Nc2ccc3c(c2)OCO3)[C@H]1OC(=O)Nc1ccc2c(c1)OCO2` registered a composite z-score of 0.265.

Compound `C=CC[C@]1(C(=O)NCCN2CCOCC2)N=C(c2ccc(OCCCO)cc2)O[C@H]1c1ccccc1N=[N+]=[N-]` yielded a composite z-score of 0.26.

With `C=CCNC(=O)[C@@H]1[C@H]2C(=O)O[C@H](c3ccccc3)[C@H](c3ccccc3)N2[C@H](c2ccccc2OCCO)[C@@]12C(=O)N(C(=O)OCCOC)c1ccc(C#CCC(C(=O)OC)C(=O)OC)cc12`, the composite z-score stood at 1.47.
